# Screening data (PubChem BioAssay)
# Hits are enriched below; roughly 4.8% of the tested compounds scored in any of these assays.
# DAX1 inh-1 = inhibitors of human orphan nuclear receptor DAX1 (NR0B1). P51843. HEK293 Gal4-DAX1 luciferase reporter, luminescence. inhibition, % at 6.75 µM. 340,000 tested, 0.99% active. AID 504766;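 active means inhibition above the mean over all tested compounds plus 3 SD, cut at about 4.2% in these data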;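 further: 0% = DAX1-transfected cells with DMSO and 100% = empty-vector control cells with DMSO; inhibition shows as a rise in luminescence from relieved DAX1 repression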
# Target sequence (P51843 207-470 limits assumed): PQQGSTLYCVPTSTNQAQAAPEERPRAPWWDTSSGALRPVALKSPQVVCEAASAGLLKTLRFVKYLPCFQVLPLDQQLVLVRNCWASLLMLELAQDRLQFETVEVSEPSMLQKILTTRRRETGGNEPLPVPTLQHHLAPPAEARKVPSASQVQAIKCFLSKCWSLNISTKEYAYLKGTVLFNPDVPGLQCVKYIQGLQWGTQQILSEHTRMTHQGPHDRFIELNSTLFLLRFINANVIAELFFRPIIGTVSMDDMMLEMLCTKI
# ssDAF12 agonist = activators of S. stercoralis DAF-12 nuclear receptor; HEK293 ssDAF-12/GRIP1 lit1-tk-luc reporter, luminescence; % of 3 µM dafachronic acid response; activation, % at 6.8 µM; 370,000 tested, 1% active;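 active means activation above the mean over all tested compounds plus 3 SD, cut at about 0.9% in these data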;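 further: 0% = DMSO-only wells and 100% = 3 µM delta7-dafachronic acid wells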
# SMARCA2 activ = activators of SMARCA2 function | activation, % at 9.1 µM | MG213 cells, MMTV-luciferase reporter, dexamethasone, overnight | 370,000 tested, 1% active | AID 652017; in the data active means activation above about 7.8%;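 further: 0% = vehicle wells and 100% = reference activator wells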
# hgDAF12 agonist = agonists of H. glycines DAF-12 nuclear receptor. HEK293 GAL4-hgDAF12 UAS-luciferase reporter, agonist luminescence; normalized to butyrate control. 370,000 tested, 1.8% active. activation, % at 6.8 µM;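 active means activation above a cutoff set at the mean of all screened compounds plus 3 SD, cut at about 10% in these data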;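 further: 0% = DMSO wells and 100% = sodium butyrate wells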
# DAX1 inh-2 = DAX1 (NR0B1) inhibition, primary screen. HEK293T StAR-luciferase reporter, SF-1/DAX-1 repression relief. inhibition, % at 6.8 µM. 370,000 tested, 1.1% active. AID 652010;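 active means inhibition above the mean over all tested compounds plus 3 SD, cut at about 3.6% in these data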;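 further: 0% = DAX-1 cells with DMSO and 100% = cells lacking DAX-1 with DMSO; higher inhibition means more luminescence from relief of DAX-1 repression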
# hcDAF-12 act = activates DAF-12 receptor from parasite H. contortus | AID 652067 | activation, % at 6.8 µM | HEK293 hcDAF-12 lit1-tk-luc reporter, luminescence; 0% DMSO, 100% Δ7-dafachronic acid | 370,000 tested, 1.4% active;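 active means activation above the mean of all tested compounds plus 3 SD, cut at about 5.5% in these data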;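 further: 100% = response to 3 µM Δ7-dafachronic acid high control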
# LXRb hcDAF ctr = LXR-beta agonism as hcDAF-12 counter-screen. shares compounds with hcDAF-12 act. HEK293 Gal4-LXR tk-luc reporter, luminescence, 24 h; normalized: DMSO 0%, positive control 100%. activation, % at 6.8 µM. 3,400 tested, under 10 active;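 active means mean percent activation of the reporter above a cutoff set as the average over tested compounds plus their standard deviation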
# hcDAF12 conf = hcDAF-12 agonism, confirmation assay. shares compounds with hcDAF-12 act. HEK293 hcDAF-12 lit1-tk-luc reporter, luminescence; % of Δ7-dafachronic acid response. activation, % at 6.8 µM. 3,400 tested, 61% active;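 active means mean activation across triplicate tests above the threshold derived from the earlier primary screen, cut at about 5.5% in these data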;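 further: 0% = DMSO only wells and 100% = 3 µM Δ7-dafachronic acid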
# * hit, by the source's call; / = no result shown.
SMILES,DAX1 inh-1,ssDAF12 agonist,SMARCA2 activ,hgDAF12 agonist,DAX1 inh-2,hcDAF-12 act,LXRb hcDAF ctr,hcDAF12 conf
COC(=O)[C@]12CCCCC=C1N(Cc1ccc(OC)cc1)C(=O)[C@@H]2CC(=O)NCc1ccc(OC)c(OC)c1,/,0,-2,-1,-1,-4,/,/
CCOC(=O)CC[C@@]1(C(=O)OCC)C[C@@H](CC(=O)NCc2cccs2)C(=O)N2CCCC=C21,/,-1,-3,-3,0,-2,/,/
N#CC1=C(N)Oc2cc3ccccc3cc2C1c1cccs1 (stereo unspecified),0,-1,4,4,-1,0,/,/
O=[N+]([O-])c1ccccc1N=Nc1c(O)[nH]c2ccc(F)cc12,1,0,-1,7,3,3,/,/
Cc1ccc(SCCNC(=O)c2ccccc2F)cc1,-1,-2,3,1,0,0,/,/
N=c1oc2cc(O)ccc2cc1C(=O)Nc1nc2ccccc2s1,3,-1,-1,1,1,7.2*,2,11*
CCCCCCN1CCS(=O)(=O)N(Cc2ccc(C)cc2)C(C(=O)OC)C1 (stereo unspecified),/,-1,-1,-4,-1,-2,/,/
Cc1ccc(NP(=O)(c2ccc(N(C)C)cc2NC(=O)c2cccs2)N2CCOCC2)cc1 (stereo unspecified),0,1.5*,0,6,0,8.4*,0,2
O=C(COC(=O)c1n[nH]c2ccccc12)Nc1ccccc1F,2,1.8*,2,7,2,6.8*,1,8.2*
C(=C\c1ccco1)/c1ccc2ccccc2n1,/,0,-1,2,1,7.3*,1,13*
O[C@@H]1[C@@H](O)[C@H](n2c3ccc(Cl)cc3c3ccc4c5cc(Cl)ccc5[nH]c4c32)OC[C@H]1O,/,-2,-6,5,-1,1,/,/
Cc1ccc(OC(=O)c2oc3ccc(F)cc3c2C)c(C)c1,1,1,5,11*,0,8.1*,0,3
Cc1ccc(NC(=O)c2c(Cl)n(C)c3ccccc23)cc1,1,1.1*,3,10,0,7.0*,0,11*
S=C(NCCc1ccccc1)NC1CCC(NC(=S)NCCc2ccccc2)CC1 (stereo unspecified),-1,-1,0,-1,-1,-1,/,/
Clc1ccccc1-c1nc(-c2ccccc2)n[nH]1,4,1,6,12*,3,15*,1,6.6*
COC(=O)C1CN(Cc2ccc(F)cc2)CCS(=O)(=O)N1Cc1cn(CCOC(C)=O)nn1 (stereo unspecified),/,-2,1,0,0,2,/,/
O=C(O)c1ccccc1N1C(=O)c2cccc3cccc(c23)C1=O,-1,-2,0,-1,0,0,/,/
O=C(c1ccc(-c2ccccc2Cl)o1)N1CCN(c2ccccc2O)CC1,1,0,-2,1,0,4,/,/
O=C(OCC(=O)c1ccc[nH]1)c1ccccc1,1,-2,0,5,0,1,/,/
CCOC(=O)Cn1cc(CN2CCS(=O)(=O)N(Cc3ccc(OC)cc3)C(C(=O)OC)C2)nn1 (stereo unspecified),/,-1,-2,-1,0,-2,/,/
Cc1ccc(OC(C)C(=O)N2CCc3ccccc32)cc1 (stereo unspecified),-1,0,1,1,1,9.4*,0,3
CCN(C(=O)CSc1nnc(-c2cccnc2)n1Cc1ccco1)c1ccccc1,/,0,-5,0,0,-2,/,/
COc1cccc(-n2c(Cc3cc(=O)[nH]c(=O)[nH]3)nnc2SCC(=O)N2CCCCC2)c1,1,0,1,-1,-1,8.3*,0,4
Cc1ccc(-c2nc3cccnc3s2)cc1NC(=O)c1ccco1,1,0,3,9,2,13*,0,4
O=C(O)c1ccc(N/N=C/c2cc(Br)cs2)cc1,-3,1.0*,1,6,1,12*,1,9.0*
SMILES,DAX1 inh-1,ssDAF12 agonist,SMARCA2 activ,hgDAF12 agonist,DAX1 inh-2,hcDAF-12 act,LXRb hcDAF ctr,hcDAF12 conf
O=C(CCC(=O)NCCCc1ccccc1)NCCCc1ccccc1,1,-1,-2,2,0,7.7*,0,0
CC(=O)Nc1ccc(/C=C/COC(C)=O)cc1C,/,-1,/,0,/,1,/,/
O=C1CSc2ccc(C(=O)N3CCCC(C(=O)N4CCN(c5ccc(F)cc5)CC4)C3)cc2N1 (stereo unspecified),/,-1,-3,-5,-2,-5,/,/
COc1cc(-c2nc(-c3ccc(Br)o3)no2)cc(OC)c1OC,0,-2,-5,1,1,-2,/,/
O=c1[nH]c2cc3c(cc2cc1CN(Cc1ccccc1)Cc1nnnn1Cc1ccco1)OCCO3,-1,0,3,5,1,8.3*,-1,-1
CCC(C)c1ccccc1NC(=O)CN(C)CCOc1ccc(Cl)cc1 (stereo unspecified),0,-1,-2,1,0,9.2*,0,0
CC(C)c1ccc(Nc2nc(CC(=O)O)cs2)cc1,3,1,7,22*,3,9.4*,1,6.0*
O=C(Nc1nccs1)C(=O)c1c[nH]c2ccccc12,1,1.8*,7,9,3,6.5*,1,8.0*
Cc1cc(Cl)ccc1OCC(=O)NCCOC(=O)Nc1sc(=S)n(C)c1C,-1,0,0,1,0,6.9*,0,-1
Cc1ccc(C(=O)N2CCc3ccccc32)cc1,1,0,4,9,1,5,/,/
CN(CCc1ccccn1)C(=O)Cn1nc(-c2ccccc2)ccc1=O,/,-1,-7,-2,0,2,/,/
Cn1cc([N+](=O)[O-])c(C(=O)N/N=C\c2c[nH]c3ccccc23)n1,1,0,0,-1,0,16*,0,3
Brc1ccc(C2Nc3cccc4cccc(c34)N2)s1,0,0,0,5,0,6.6*,0,4
COc1cccc(OCc2cc(C(=O)N3CCN(C4CCCC4)CC3)no2)c1,-1,-1,0,-1,0,-1,/,/
O=C(Nc1ccc(OC(F)(F)F)cc1)c1ccc2ccccc2n1,0,1,2,9,1,7.8*,0,7.7*
CCOc1cc(/C=C2\SC(=S)N(Nc3ccccc3)C2=O)ccc1O,0,-1,4,3,1,0,/,/
c1ccc2[nH]c(-c3cnco3)cc2c1,1,1,0,1,-1,6.7*,0,7.3*
O=[N+]([O-])c1ccccc1N/N=C/c1c[nH]c2ccccc12,3,2.5*,3,21*,3,11*,1,17*
N#C/C(=C\Nc1ccc2cn[nH]c2c1)c1nc(-c2ccc(Cl)cc2)cs1,2,0,3,2,0,7.3*,-1,3
CC(=O)CC[C@@H]1CC[C@]2(CCCN(C(=O)C(C)(C)C)C2)O1,/,0,-2,-2,1,-1,/,/
